Screening results (PubChem BioAssay)
A selection: hits, their analogues and other compounds. The true share with any hit is near 21%.
NS1 inh – blocks influenza NS1 protein function; Potency, µM (highest dose often 46.1 µM), for the others: top-dose activity, positive = more growth; 0.4% of 270,000 active; AID 2326; calls by dose curve; also: potency is read from the fitted curve at half-maximal effect; actives are rising curves; nearly all actives have a fitted effect of over 50% in size
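OD600 was taken as the measure of yeast growth restored by compound in an NS1-expressing S. cerevisiae strain. Cells had been washed out of glucose medium and diluted 1:100 into galactose -URA medium, pH 6.0.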
Pf growth 48h – P. falciparum growth inhibition at 48 hours (one generation); P. falciparum luciferase growth in erythrocytes, 48 h; Potency, µM (series often up to 28.7 µM), inactives show at the top dose activity change, negative = inhibition, actives largely listed as inhibitors; 5.9% of 310,000 active; also: potency is read from the fitted curve at half-maximal effect; % is scaled to controls: 0 for no effect and ±100 for the full control effect
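Read-out is firefly luciferase luminescence from an integrated reporter in P. falciparum, so falling signal marks reduced parasite growth. Infected erythrocytes were at 2% hematocrit and 0.1% parasitemia (final) in Albumax-supplemented RPMI 1640.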
Cycloheximide cs – counter-screen hit for Shiga toxin inhibitors, cycloheximide; max response, %; AID 2314; 12% of 300,000 active; cell reporter, cycloheximide protein synthesis inhibition counterscreen; in the data active = max response mostly above about 13%, no sharp cut-off; inactive = mostly below about 14%; also: read at 38.3 µM for the half of the compounds with a filed dose; 0% is about no effect
Pf growth 96h – inhibits malaria parasite growth, 96 h; AID 504834; 6.9% of 320,000 active; Potency, µM (top dose mostly 28.7 µM), for inactives: top-dose activity change, negative = inhibition, usual class: inhibitors; P. falciparum luciferase reporter growth, 96 h; also: potency is read from the fitted curve at half-maximal effect; % is scaled to controls: 0 for no effect and ±100 for the full control effect
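Delayed-death screen, second-generation endpoint: infected erythrocytes, 2% hematocrit, 0.05% parasitemia final; 96 hours at 37 C, 5% CO2; luciferase detection reagent; luminescence decrease equals reduced growth.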
Shiga inhibitor – blocks Shiga toxin action in Vero cells; Vero cells, Shiga toxin protein synthesis inhibition reporter; inhibition, % at 38.7 µM; 9.2% of 290,000 active; in the data active = inhibition mostly above about 28%, no sharp cut-off; inactive = mostly below about 43%; also: 0% is about no effect
* hit, by the source's call; i = inactive; ? = inconclusive; nt = no result shown; + = active, no number; [ ] = remark or other dose. Unless noted, calls follow the shape of the dose curve; as a rule, active = well fitted inhibition curve with a large enough effect; inconclusive = small, poorly fitted or top-dose-only effect, or another doubt; inactive = no such curve, though single readings can be large or run the other way.

SMILES	NS1 inh	Pf growth 48h	Cycloheximide cs	Pf growth 96h	Shiga inhibitor
O=C(NC1=NCCS1)c1ccccc1	2%	68%	17	?	20
Cc1noc(C)c1C(=O)Nc1nc2ccc(F)cc2s1	nt	i	nt	i	nt
CCCNC(=S)N1CCN(c2nc(-c3cccc(OC)c3)cs2)CC1	-18%	?	13*	?	11
Cc1ccccc1NC(=O)c1ccc(S(=O)(=O)C(F)F)cc1	8%	20%	18*	25%	-3
COc1ccc2c(c1)OC[C@H]1[C@H]2N2C(=O)CN(Cc3ccco3)C(=O)[C@@]2(C)[C@H]1c1ccccc1	nt	?	nt	9.3µM*	nt
COc1ccc(C(=O)NCc2cn3ccsc3n2)cc1OC	9%	-6%	4	-1%	-9
O=C(c1ccco1)N1CCCC(N2CCN(c3cccc(C(F)(F)F)c3)CC2)C1 (configuration not stated)	-11%	10µM*	-1	15%	-2
COc1ccccc1/C=N/NC(=O)c1c(-c2ccccc2)noc1C	3%	-15%	-7	2.1µM*	-7
O=C(Nc1ccc2c(c1)OCO2)c1cnc2n(c1=O)CCS2	2%	105%	29*	7%	49*
CC(C)CN1CCN(Cc2cnc(-c3ccc(Cl)cc3)nc2)CC1CCO (configuration not stated)	-3%	19%	13*	?	111
CCC(c1nnnn1C1CCCCC1)N(Cc1ccco1)Cc1cc2ccc(OC)cc2[nH]c1=O (configuration not stated)	-2%	7.4µM*	-6	-7%	-6
O=C(/C=C/c1ccc(-c2cccc([N+](=O)[O-])c2)o1)N1CCOCC1	-8%	97%	31*	55%	146*
COc1cc(NC(=O)c2c(F)c(F)c(OC)c(F)c2F)ccc1NC(=O)c1cccs1	1%	-11%	10	18%	19
COc1cc(/C=N/NC(=S)NC2CC3C=CC2C3)cc(OC)c1OC (configuration not stated)	4%	5.2µM*	1	2.9µM*	-16
C[C@@H](CO)NC(=O)c1ccc2c3n(nc2c1)-c1ccc(Cl)cc1CO3	-3%	118%	33*	143%	55*
CCC(C)(C)C1CCC2(CC1)NC(=S)N(c1ccccc1)N2 (configuration not stated)	-3%	-12%	35*	-16%	98*
O=[N+]([O-])c1ccc(NCc2ccccn2)nc1	13%	15%	16*	39%	47*
CCOc1ccc2nc(NC(=O)CS(=O)(=O)c3ccccc3)sc2c1	-18%	39%	26*	5.2µM*	+
COC(=O)CCCn1nc(NC(=O)c2ccco2)cc1C	-1%	34%	12	4%	29
Cc1ccc(Cc2cc(-c3ccc(C)cc3)n[nH]c2=O)cc1	-2%	16%	40*	32%	52*
C=C(C)COc1ccc(-c2ncncc2-c2ccc(Br)cc2)c(O)c1	-2%	1.9µM*	-2	2.3µM*	-3
CCOC(=O)c1c(NC(=O)COC(=O)c2ccc(C)s2)sc2c1CC(C)(C)NC2(C)C	nt	-6%	nt	4%	nt
Cc1ccc(N2CCN(C(=O)c3ccccc3F)CC2)c(C)c1	-51%	-15%	-2	3.3µM*	-7
Cc1ccc(N(C(=O)CCl)C(C(=O)NC2CCCCC2)c2cccnc2)cc1C (configuration not stated)	18%	?	2	?	-1
O=C(c1sc2cc(F)ccc2c1Cl)N1CCN(c2ccccc2)CC1	10%	6%	-1	29%	-13
SMILES	NS1 inh	Pf growth 48h	Cycloheximide cs	Pf growth 96h	Shiga inhibitor
CC(=NC(C)C)C1=C(O)CCC1=O	?	45%	2	78%	2
O=[N+]([O-])CC(=Nc1ccc(F)cc1)N/N=C\c1oc(O)c2ccccc12	9%	62%	13	29%	26
CC(C)(C)OC(=O)N[C@H](C(=O)OC(C)(C)C)c1ccc2c(c1)OCO2	nt	12µM*	nt	?	nt
CC(Cl)C(=O)NN=C(c1ccccc1)c1ccccc1 (configuration not stated)	5%	4%	16*	13%	41
O=C(CCNC(=O)c1ccco1)Nc1ccccc1N1CCOCC1	nt	16%	11	-27%	11
CCN(CC(=O)Nc1ccc2c(c1)OCCO2)C(=O)c1cccc(OCC(C)C)c1	-13%	16%	16*	?	32
CSc1ccccc1C(=O)Nc1ccc2c(c1)CCC2	-13%	101%	21	92%	41*
Oc1cccc(C(O)CNCc2ccc(OCc3ccc(Cl)cc3Cl)cc2)c1 (configuration not stated)	nt	?	13	0%	21
Cc1ccc2c(c1)COc1c3ccc(C(=O)NC(C)C)cc3nn1-2	-9%	104%	35*	34%	76*
COC(=O)c1ccc(NC(=O)c2ccccc2N(C)S(=O)(=O)c2ccccc2)cc1	-8%	nt	16*	?	8
C/C(=N\NC(=O)c1ccc(N2CCCC2=O)cc1)c1ccncc1	12%	3%	-3	11%	1
CN1C[C@@H](NS(=O)(=O)N(C)C)C[C@@H]2c3cccc4c3c(cn4C)C[C@H]21	nt	-46%	nt	13µM*	nt
CCCCCN(C(=O)CCC(=O)OC(C)C(=O)NC1CCCCC1)c1c(N)n(CCCC)c(=O)[nH]c1=O (configuration not stated)	nt	?	nt	-17%	nt
CCOc1ccc(NS(=O)(=O)c2ccc(NC(=S)NC(C)=O)cc2)cc1	4%	?	-1	3.7µM*	-11
COc1ccc(C(NC(=O)CN2C(=O)NC3(CCc4ccccc43)C2=O)c2ccc(OC)cc2)cc1 (configuration not stated)	nt	10µM*	nt	?	nt
COc1ccc(NC(=O)CN2CCN(c3nc(-c4cccc(OC)c4)cs3)CC2)cc1	22%	8.3µM*	-2	43%	1
Cc1ccc2cc(CCNC(=O)C(C)C)c(=O)[nH]c2c1	-1%	20%	1	9%	2
CC(=O)c1ccc(NC(=O)c2ccc([N+](=O)[O-])o2)cc1	-117%	-11%	34*	3%	98*
Cc1ccc(C)c(S(=O)(=O)N2CCN(C(=O)c3ccc(N4CCCC4)c([N+](=O)[O-])c3)CC2)c1	12%	?	1	?	-12
Cc1cc(F)ccc1S(=O)(=O)N1CCCOC1CNC(=O)C(=O)NCc1ccc2c(c1)OCO2 (configuration not stated)	6%	-9%	-1	0%	7
COC(=O)c1cc(S(=O)(=O)N2CCN(Cc3ccccc3)CC2)cn1C	-3%	-1%	-4	34%	21
Cc1ccc(S(=O)(=O)NC2CC2)s1	22%	-4%	-6	?	11
Cc1ccc(N(C(=O)CCC(=O)Nc2cc(C)on2)C(C(=O)NC2CCCC2)c2cccs2)cc1 (configuration not stated)	3%	12µM*	-5	nt	-8
CCOC(=O)C1CCCN(S(=O)(=O)c2cc(Br)cc3c2N(C(=O)CC)CC3)C1 (configuration not stated)	-12%	?	-3	-18%	2
COc1ccc(OC)c(C2CC(=O)N3CN(c4cccc(Cl)c4C)CSC3=C2C#N)c1 (configuration not stated)	-34%	nt	1	3%	-4
COCCN1C(=O)/C(=C2/C(=O)N(CC(=O)Nc3ccccc3Cl)c3ccccc32)SC1=S	2%	?	-2	?	-7
CN(CC(=O)Nc1cc(S(=O)(=O)N2CCCC2)ccc1Cl)Cc1ccc2c(c1)OCO2	nt	8.3µM*	nt	?	nt
COc1cc(/C=N/Nc2cc(C)nc(NS(=O)(=O)c3ccc(C)cc3)n2)ccc1O	-36%	17%	-5	1%	-9
CCOC(=O)C1=C(C)OC(N)=C(C#N)C1c1cc2cc(C)ccc2nc1N1CCCCC1 (configuration not stated)	-9%	?	15	471%	45*
